# According to PubChem BioAssay AID1240 (Sanford-Burnham Center for Chemical Genomics, 2008):
# Out of some 50,000 compounds screened, about 800 (1.6%) showed an effect of 50% or more. The sample holds strong results, similar compounds and a random draw of the others, so the mix is not that of the screen.
# Target: Bcl-2-like protein 10 (Homo sapiens) (UniProt Q9HD36)
# Experiment: TR3 peptide-Bcl-B binding displacers, biochemical primary FP assay, phenotype converters (AID 1240);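 further: 0% = Bcl-B with tracer peptide and DMSO and 100% = tracer peptide lacking Bcl-B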
# Conditions: GST-Bcl-B / FITC-TR3 peptide fluorescence polarization; stronger effect = higher value; compound at 3.75 mg/L
# Sequence of Bcl-2-like protein 10 (Homo sapiens) (Q9HD36 whole entry, looked up): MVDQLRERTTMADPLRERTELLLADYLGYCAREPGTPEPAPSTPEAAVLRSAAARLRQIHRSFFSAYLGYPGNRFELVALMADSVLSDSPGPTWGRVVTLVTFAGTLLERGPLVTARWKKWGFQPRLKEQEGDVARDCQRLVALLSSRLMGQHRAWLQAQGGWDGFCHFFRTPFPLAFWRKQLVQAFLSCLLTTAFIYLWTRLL
row,SMILES,displacement [%]
1,COCCOC(=O)c1c(C)oc2c1cc(NS(=O)(=O)c1ccc(F)cc1)c1ccccc12,18
2,COC(=O)c1cc(C(=O)Nc2cc(C)ccn2)cc([N+](=O)[O-])c1,3.9
3,Cc1cccc(N2C(=O)NC(=O)/C(=C/c3ccc(-c4ccc(C(=O)O)cc4)o3)C2=O)c1,-58.8
4,CCN1C(=O)c2cccc3c(NC(=O)c4cccs4)ccc1c23,-29.9
5,C=CCN1C(=O)/C(=C\c2cn(C)c3ccccc23)C(=O)NC1=S,-18.2
6,O=S(=O)(O)c1nc2ccccc2n1-c1ccccc1,-9.1
7,COc1ccc(-c2csc(/C(C#N)=C\c3sccc3C)n2)cc1,1.8
8,O=C(Nc1ccc2c(c1)Cc1ccccc1-2)c1ccncc1,-3.2
9,CCC(=O)Nc1nc(C)c(-c2csc(Nc3cccc(C(=O)O)c3)n2)s1,34.5
10,COc1ccccc1CC(=O)Nc1cc(C)ccn1,12.9
11,O=C(O)c1ccc(CN2CCOCC2)cc1,13.7
12,Cc1ccc(/C(O)=C2\C(=O)C(=O)N(c3nncs3)C2c2cccc(Cl)c2)cc1 (stereo not drawn),12.7
13,Cc1cc(/C=C2\NC(=O)NC2=O)c(C)n1-c1ccc(N(C)C)cc1,3.4
14,CC(C)C(=O)Nc1ccc(Cl)cc1C(=O)O,8.1
15,O=C(O)c1ccccc1S(=O)CCO (stereo not drawn),6.8
16,Cc1cc(C=C2C(=O)NC(=S)NC2=O)c(C)n1-c1cccc(Cl)c1,107
17,Nc1ccc2nn(-c3ccc([N+](=O)[O-])cc3)nc2c1,-8.4
18,CCOc1ccc(/C=C2\SC(=S)N(CCC(=O)N3CCOCC3)C2=O)cc1,100
19,CN1C(=O)NC(=O)/C(=C/c2ccc(-c3cccc(Cl)c3)o2)C1=O,81.5
20,COc1ccc(/C(N)=N/OC(=O)c2ccc(C)c([N+](=O)[O-])c2)cc1,-1.8
21,O=C(Nc1ccc2nn(-c3ccc(Cl)cc3)nc2c1)c1ccccn1,91
22,COc1ccc(CC(=O)O/N=C(\N)Cc2ccc([N+](=O)[O-])cc2)cc1OC,14.2

row,SMILES,displacement [%]
1,c1ccc2c(c1)nc(N1CCOCC1)c1ccccc12,-0.6
2,O=C1c2ccccc2-n2c1cc(C=Nc1ccc(Cl)cc1)c2O,112
3,O=C1NC(=O)N(c2ccc(Cl)cc2)C(=O)/C1=C\c1ccc(N2CCCC2)cc1,71.4
4,COC(=O)C1=C(C)NC2=C(C(=O)c3ccccc32)C1c1ccc(-c2ccc([N+](=O)[O-])cc2Br)o1 (stereo not drawn),46.9
5,CC1CCN(C(=O)CN(c2cccc([N+](=O)[O-])c2)S(=O)(=O)c2ccccc2)CC1,3.3
6,O=[N+]([O-])c1cccc(Cl)c1N1CCN(CCO)CC1,89.3
7,CCOc1ccc(-c2c(C#N)c(N)nc3sc(C#N)c(N)c23)cc1,-1.4
8,Cc1cc(C)nc(SCC(=O)Nc2ccc(C)c(NC(=O)CSc3nc(C)cc(C)n3)c2)n1,23.5
9,CC1=NN(c2ccc(C(=O)O)cc2)C(=O)/C1=C\c1ccc(O)cc1,-50.5
10,COc1ccc(N2C(=O)NC(=O)/C(=C/c3ccc(-c4ccc(F)cc4)o3)C2=O)cc1,100
11,CCOC(=O)c1c(NC(=O)c2cc(Cl)ccc2[N+](=O)[O-])sc(C(=O)N(CC)CC)c1C,-1.1
12,O=C(/C=C/c1ccccc1)Nc1ccc(-c2nc3ccccc3o2)c(O)c1,127
13,CCC1=NN2C(=N)/C(=C/c3ccc(-c4ccc([N+](=O)[O-])cc4C)o3)C(=O)N=C2S1,14
14,COc1cccc(/C=N/Nc2nc(-c3ccc(C)cc3)nc3ccccc23)c1O,3.4
15,CCOc1ccc(N(CC(=O)Nc2ccccc2OCC)S(=O)(=O)c2ccc(SC)cc2)cc1,15.2
16,Cc1ccc(-c2cc(NC(=O)c3ccc(Cl)cc3Cl)n[nH]2)cc1,9.9
17,COC(=O)c1ccc(C(=O)OC)c(NC(=O)/C=C/c2ccccc2)c1,8.7
18,Cc1ccc(-n2cc(C=C3C(=O)NC(=O)NC3=O)cn2)cc1C,110
19,CCOC(=O)C1=C(O)/C(=C/c2ccc(O)c(OCC)c2)SC1=Nc1ccc([N+](=O)[O-])cc1,-5.5
20,CCC1=NN(C(=O)c2ccncc2)C(O)(c2ccc(Br)cc2)C1 (stereo not drawn),10.2
21,CC(C)(C)NC(=O)c1cc2nc(-c3ccccc3)cc(C(F)(F)F)n2n1,13
22,CCOc1cc(/C=C2/SC(=S)NC2=O)ccc1OC,119

row,SMILES,displacement [%]
1,Cc1nc(-c2ccccc2)c2c(=O)cc[nH]c2n1,15.4
2,O=C1NC(=S)N(c2ccc(Br)cc2)C(=O)/C1=C\c1ccc(-c2ccc([N+](=O)[O-])cc2)o1,16.2
3,CCOc1ccccc1NC(=O)CN1C(=O)/C(=C/c2cccc(Br)c2)SC1=S,78.7
4,O=C(c1cccc([N+](=O)[O-])c1)c1ccc2c(c1)C(=O)N(c1ccccc1C(=O)O)C2=O,-2.7
5,CCOC(=O)c1cccc(NC(=O)COc2ccc([N+](=O)[O-])cc2)c1,8.1
6,Cc1n[nH]c(C)c1Sc1ccccc1N=Cc1cc(Cl)cc([N+](=O)[O-])c1O,117
7,CCCC(=O)Nc1ccc(-c2nc3cc(C)c(C)cc3o2)cc1,14.7
8,O=C(CSc1nc2ccccc2[nH]1)N/N=C/c1cccc(Cl)c1Cl,-5.4
9,COc1ccccc1CC(=O)NCc1ccco1,10.3
10,O=C1C2ON(c3ccccc3)C(c3ccco3)C2C(=O)N1c1ccc(N2CCOCC2)cc1 (stereo not drawn),2.3
11,CCOC(=O)c1ccc(-c2ccc(/C=C3/C(=O)NC(=O)N(c4ccccc4)C3=O)o2)cc1,88.5
12,COc1cc(/C=c2\sc3nc4ccccc4n3c2=O)cc(Br)c1OCc1ccccc1F,13.9
13,Cc1cc(C)cc(N2C(=O)NC(=O)/C(=C\c3cc(Br)ccc3OCC(=O)O)C2=O)c1,-7.4
14,N#C/C(=C\N1CCOCC1)c1ccccc1,-0.9
15,O=c1c2c(nc3cc(-c4ccccc4)[nH]n13)CCS2,-12.6
16,O=[N+]([O-])c1ccccc1/C=N/N1CCN(Cc2ccc(Cl)cc2)CC1,-1.7
17,O=c1nc(/C=C/c2ccc(-c3ccc([N+](=O)[O-])cc3Cl)o2)cc(C(F)(F)F)[nH]1,11.9
18,O=C1ON=C(c2ccccc2)/C1=C/c1ccc(Br)s1,70.8
19,COc1ccc(C2NCCc3c2[nH]c2ccccc32)cc1OC (stereo not drawn),8.4
20,O=C(Nc1ccccc1)C1C2C3CCC(C3)C12 (stereo not drawn),4
21,Cc1ccnc(N2C(=O)c3ccc(C(=O)O)cc3C2=O)c1,1.9
22,O=C1/C(=C/c2cccc([N+](=O)[O-])c2)SC(=S)N1C1CCS(=O)(=O)C1 (stereo not drawn),2.2

row,SMILES,displacement [%]
1,Cc1ccccc1-n1c(O)c(C=NCCCn2ccnc2)c(=O)[nH]c1=O,-3.4
2,CCN1C(=O)/C(=C\c2cn(CCOc3ccccc3)c3ccccc23)SC1=S,20.9
3,Cc1c(C(=O)O)cccc1-n1c(=O)c2cc3c(=O)n(-c4cccc(C(=O)O)c4C)c(=O)c3cc2c1=O,14
4,Cc1cccc(NC(=O)c2c(NC(=O)C(C)(C)C)sc3c2CCC3)c1,-2.3
5,O=C(/C=C/c1ccccc1OC(=O)c1cccnc1)c1ccccc1,-10.4
6,O=C(Nc1cccc(-c2nc3cc(Cl)ccc3o2)c1)c1ccc(Cl)cc1,0.2
7,NC(=O)c1ccc(NC(=O)COc2ccccc2Cl)cc1,-2
8,COc1cc([N+](=O)[O-])ccc1-c1ccc(/C=C2\C(=O)NC(=O)N(c3ccccc3)C2=O)o1,132
9,O=C(Nc1cccc2ccccc12)c1ccc(S(=O)(=O)N2CCCCC2)cc1,-8.9
10,COc1ccc(NC(=O)C/C(C)=N/NC(=O)c2cnccn2)cc1,-21.6
11,Cc1cc(/C=C2/NC(=S)NC2=O)c(C)n1-c1ccc(N2CCOCC2)cc1,-9
12,Cc1ccc(NC(=O)/C=C/C(=O)c2ccccc2)cc1,54.6
13,CCOc1cc(C2/C(=C(\O)c3ccc(C)cc3)C(=O)C(=O)N2c2nncs2)ccc1O (stereo not drawn),8.3
14,CCOC(=O)c1cnn(-c2ccccc2)c1NC(=O)c1ccccc1,2.4
15,O=C(CCN1C(=O)/C(=C/c2cccs2)SC1=S)Nc1cccc(F)c1,-21.4
16,Cc1cc(NCCCCO)n2c(nc3ccccc32)c1C#N,25.9
17,CCOc1cc(C(=S)N2CCOCC2)ccc1OC(=O)c1cccc([N+](=O)[O-])c1,8.7
18,CCCCOC(=O)c1cccc(NC(=O)c2cc3ccccc3oc2=O)c1,1.7
19,N/C(Cc1cccc2ccccc12)=N\OC(=O)c1cccs1,98.4
20,N#C/C(=C\c1cccs1)c1nc2ccccc2s1,-12.5
21,CCOc1ccc(C(=O)Nc2ccc(-c3nc4ccc(C)cc4o3)cc2)cc1Cl,104
22,CCc1ccccc1N1C(=O)/C(=C/c2cc(C)n(C)c2C)C(=O)NC1=S,8.1

row,SMILES,displacement [%]
1,COC(=O)C1=C(C)N(c2ccc(C)cc2)/C(=C\c2ccc(OCC(=O)Nc3ccccc3Cl)cc2)C1=O,7.6
2,N#C/C(=C\c1ccc(-c2ccc(Cl)cc2)o1)C(=O)Nc1ccccc1O,-1
3,COc1cc(N=Cc2c(O)n(-c3ccc(Cl)cc3)c(=O)[nH]c2=O)cc(OC)c1,70.5
4,O=c1[nH]c(=O)n(-c2ccccc2Cl)c(O)c1C=NCCCn1ccnc1,11.5
5,CCOC(=O)/C(C#N)=C\c1c(C)c(C)c(/C=C(/C#N)C(=O)OCC)c(C)c1C,7.7
6,COc1cc(-c2ccccc2)nc(N)n1,-5.4
7,CC(=O)NC1=NC(=O)/C(=C\c2ccc(Br)o2)S1,1.4
8,O=C(CN1C(=O)c2ccccc2C1=O)Nc1nc(-c2ccccc2)cs1,-6.7
9,Cc1cccc(-c2noc(-c3ccc(C)c([N+](=O)[O-])c3)n2)c1,76.1
10,CCOP(=O)(OCC)C(Nc1ccccc1)c1ccc2c(c1)OCO2 (stereo not drawn),13.6
11,COc1cccc(N2C(=O)C(=O)/C(=C(\O)c3ccccc3)C2c2ccc([N+](=O)[O-])cc2)c1 (stereo not drawn),4.1
12,CN1C(=O)/C(=C\c2ccccc2OCCOc2ccc([N+](=O)[O-])cc2)SC1=S,133
13,Cc1cc(/C=C2\C(=O)NC(=S)N(c3ccc(Br)cc3)C2=O)c(C)n1C,-2.4
14,Cc1c(NC(=O)CSc2nnc(-c3cccc(F)c3)n2-c2ccccc2)c(=O)n(-c2ccccc2)n1C,13.4
15,CC(C)(C)/C(O)=C/c1nc2cc([N+](=O)[O-])ccc2[nH]c1=O,0.3
16,CCOc1ccc(/C=C2\SC(=O)N(c3ccccc3)C2=O)cc1,-1.9
17,O=C(NN1C(=O)/C(=C\c2ccccn2)SC1=S)c1ccccc1,-15.1
18,Cc1cc(C)nc(SCC(=O)N(c2ccccc2)c2ccccc2)n1,-6.6
19,COc1ccc(CCNC(=O)C2CN(S(=O)(=O)c3ccccc3)CCN2S(=O)(=O)c2ccccc2)cc1OC (stereo not drawn),-2.8
20,CS(=O)(=O)N(Cc1ccc(Cl)cc1)c1ccc(C(=O)NCc2ccco2)cc1,-14.6
